An excerpt weighted towards active compounds, which were near 4.7% of everything screened.
SKKanGAS inh = S. pyogenes SKKanGAS growth inhibitors in kanamycin, primary screen, streptokinase expression inhibitor project, SKKanGAS strain, BacTiter-Glo luminescence. 6 h. inhibition, % at 7.5 µM. AID 1662, 2009. hit rate 1.3% among 300,000;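 active means mean replicate score, as percent of positive control median, at least 50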;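 further: strain carries kanamycin resistance gene driven by streptokinase promoter and grows in 40 µg/ml kanamycin; loss of luminescence reflects streptokinase promoter inhibition or plain growth inhibition; 0% = median of DMSO wells and 100% = positive control at its reference dose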
ATG4B inh = ATG4B protease inhibitors, primary screen, biochemical, fluorescence, uHTS | Cysteine protease ATG4B (Homo sapiens), Q9Y4P1 | ATG4B cleavage of LC3-PLA2, NBD-HPC fluorescence, 1 h | inhibition, % at 8.33 µM | hit rate 0.51% among 340,000 | AID 504462, 2011; in the data active means inhibition above about 40%
Target sequence (Q9Y4P1 whole entry, looked up): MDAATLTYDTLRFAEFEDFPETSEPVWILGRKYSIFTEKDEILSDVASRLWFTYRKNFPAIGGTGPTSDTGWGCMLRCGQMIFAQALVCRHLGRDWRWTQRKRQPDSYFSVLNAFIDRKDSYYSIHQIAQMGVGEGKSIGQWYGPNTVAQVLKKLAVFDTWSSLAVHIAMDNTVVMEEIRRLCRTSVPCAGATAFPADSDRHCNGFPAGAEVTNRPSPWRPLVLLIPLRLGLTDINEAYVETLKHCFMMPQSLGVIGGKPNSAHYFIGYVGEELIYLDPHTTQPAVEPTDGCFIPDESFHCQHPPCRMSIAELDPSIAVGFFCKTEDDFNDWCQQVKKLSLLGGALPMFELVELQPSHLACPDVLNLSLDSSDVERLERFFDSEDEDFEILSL
PfHsp90 yeast 2 = growth inhibition of PfHsp90-expressing yeast, primary screen, antimalarial PfHsp90 inhibitor project, S. cerevisiae, BacTiter-Glo luminescence, single point, set 2; BacTiter-Glo ATP, 48 h; yeast lacking PDR1 and PDR3 efflux regulators; inhibition, % at 9.4 µM; hit rate 0.32% among 310,000;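 active means every replicate shows inhibition above about 80%, whatever the replicate mean, limit read from the data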;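 further: 0% = DMSO neutral controls and 100% = 20 µM radicicol positive controls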
TIM10 inh = growth inhibitors of isogenic TIM10 control yeast, primary screen, counter-screen for tim10-1 yeast inhibitor project, luminescence, uHTS | inhibition, % at 10 µM | S. cerevisiae TIM10 strain growth, BacTiter-Glo luminescence, 24 h | hit rate 1.4% among 330,000 | AID 463195, 2010;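 active means inhibition of 40% or more at the single tested concentration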;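 further: wild-type TIM10 isogenic control strain grown at permissive 25 °C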
tim23-1 inh = growth inhibitors of tim23-1 mutant yeast, primary screen, luminescence, uHTS; inhibition, % at 20 µM; hit rate 1.3% among 330,000; S. cerevisiae tim23-1 growth, BacTiter-Glo luminescence, 24 h;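 active means growth inhibition of the mutant yeast at or above 50%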;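 further: temperature-sensitive mutant grown at 25 °C; plate controls were DMSO-treated mutant yeast for no effect and medium wells lacking yeast for full effect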
tim10-1 inh = growth inhibitors of tim10-1 mutant yeast, primary screen, luminescence, uHTS; hit rate 2.2% among 330,000; S. cerevisiae tim10-1 ts strain growth, BacTiter-Glo, 24 h; inhibition, % at 20 µM;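 active means inhibition of at least 40%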;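 further: mutant grown at 25 °C; 0% = DMSO wells with yeast and 100% = wells holding no yeast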
tim10-1 confirm = growth inhibitors of tim10-1 mutant yeast, confirmation, single concentration, luminescence, S. cerevisiae; AID 463213, 2010; S. cerevisiae tim10-1 ts strain growth, BacTiter-Glo, 24 h; hit rate 56% among 7,400; inhibition, % at 20 µM; shares compounds with tim10-1 inh;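 active means inhibition of yeast growth at or above a set limit in either of two repeat tests at 20 µM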;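 further: tim10-1 mutant grown at permissive 25 °C to find synthetic lethal compounds; 0% = DMSO yeast wells and 100% = medium wells without yeast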
tim10 confirm = growth inhibitors of wild-type TIM10 yeast, confirmation, counter-screen for tim10-1 synthetic lethality project, single concentration, luminescence, S. cerevisiae. AID 463215, 2010. shares compounds with TIM10 inh. hit rate 63% among 4,600. inhibition, % at 10 µM. S. cerevisiae tim10 strain growth, BacTiter-Glo luminescence, 24 h;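 active means inhibition of yeast growth at or above a set limit in either of two replicates at 10 µM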;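 further: this counterscreen used the strain with wild-type TIM10; 0% = yeast with DMSO and 100% = medium wells lacking yeast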
The depositor's hits bear a star; nt = no result given.

SMILES	SKKanGAS inh	ATG4B inh	PfHsp90 yeast 2	TIM10 inh	tim23-1 inh	tim10-1 inh	tim10-1 confirm	tim10 confirm
COc1cc2c(c(OC)c1OC)-c1ccc(SC)c(=O)cc1C(NC(=O)C(F)(F)F)CC2 (stereo not given)	nt	-7.3	-26.2	nt	nt	nt	nt	nt
Cc1ccc(-n2c(-c3cccc(C)c3)n[nH]c2=S)cc1	-2.2	-1.1	-3.6	45.6*	30.8	42.7*	14.7	16.2
CC1=NN(c2ccccc2)C(=O)/C1=C\c1cn(-c2ccccc2)nc1C	-1.3	9.9	13.0	16.4	37.6	36.1	nt	nt
CC(C)CCC(CCN1CCOCC1)c1ccc2c(c1)OCO2 (stereo not given)	-10.3	2.1	3.8	9.4	15.1	12.7	nt	nt
O=C(Cc1ccc(Cl)cc1)Nc1ccc(-c2nnc(-c3ccco3)o2)cc1	17.4	-6.0	-13.5	6.7	-0.7	13.8	nt	nt
CCOc1ccc(S(=O)(=O)NCc2cccnc2)cc1C	-1.0	2.1	0.0	-2.2	6.2	6.6	nt	nt
CC/C(=N\NC(=S)Nc1cccc(C)c1)c1ccccc1	61.6*	-9.9	-30.9	47.6*	41.6	59.9*	38.7*	53.5*
Cc1ccc2c(c1)nnn2C1CCN(C(=O)C23CC4CC(CC(C4)C2)C3)CC1	1.1	-3.9	nt	42.3*	43.6	59.5*	40.5*	37.8*
COc1ccc(C(=O)/C=C\c2ccc(NC(=O)c3cccs3)cc2)cc1	14.2	5.4	10.7	48.3*	20.3	43.3*	30.8*	40.1*
Cc1ccc(N(O)C(=O)OCCNC(=O)Nc2ccccc2)cc1	-6.8	2.0	23.0	7.4	-4.7	10.8	nt	nt
CC(C)c1ccc(N2C(=O)CC(Sc3nc4ccccc4o3)C2=O)cc1 (stereo not given)	7.3	-15.3	nt	53.0*	30.2	52.5*	46.3*	41.0*
COc1ccc(-c2noc(N3CCC(C(=O)NCCCN4CCC(C)CC4)CC3)n2)cc1	-0.8	-7.8	6.8	-0.5	10.9	1.1	nt	nt
O=C(Nc1cccc([N+](=O)[O-])c1)NC1CCCCCCC1	nt	21.1	21.8	44.1*	43.6	42.7*	36.2*	42.4*
C=CCn1c(=NC(=O)c2cc(-c3cccs3)nc3ccccc23)sc2cc(S(N)(=O)=O)ccc21	15.0	-0.6	-31.7	20.9	21.9	25.3	nt	nt
CC1CCCCN1S(=O)(=O)c1ccc2c(c1)oc(=O)n2CC(=O)O (stereo not given)	-5.4	-2.8	0.4	0.7	13.6	5.4	nt	nt
NC(=O)COc1ccccc1/C=C1/SC(=O)N(CC(=O)N2CCc3ccccc3C2)C1=O	3.0	6.2	-19.8	9.5	-6.1	19.7	nt	nt
Cc1ccc(Oc2nc(C(F)(F)F)nc3ccccc23)cc1	26.7	4.2	32.1	6.0	10.1	3.6	nt	nt
COc1ccc(Nc2nc(-c3ccc4c(c3)NC(=O)CO4)cs2)cc1	16.1	-17.7	-20.0	46.2*	40.4	40.0	30.7*	46.3*
Cc1nn(C(C)(C)C)c(OC(=O)c2ccco2)c1Sc1ccccc1	0.9	16.0	-16.2	46.9*	43.9	49.3*	38.6*	46.1*
COc1ccc(/C(N)=N/OC(=O)c2ccc3c(c2)OCO3)cc1	-8.8	-15.3	-4.9	65.8*	36.3	63.7*	49.8*	-19.8
CC(=O)Nc1cccc(-c2nnc3c4ccccc4c(C)nn23)c1	0.5	nt	nt	8.5	11.2	17.2	nt	nt
O=C1CC(N2CCC(O)CC2)C(=O)N1c1ccc(Br)cc1 (stereo not given)	-6.7	-1.3	-2.6	7.0	18.8	24.6	nt	nt
Cc1occc1C(=O)O/N=C(\N)c1ccccc1	47.5	3.3	nt	24.3	44.0	28.0	nt	nt
COC(=O)C(=C/C(C)=C/c1cccnc1)C(=O)OC	-8.8	0.4	35.5	49.9*	42.4	50.5*	41.1*	46.0*
Oc1cc(NCc2cccnc2)ccc1-c1nc2ccccc2o1	16.1	-2.5	nt	55.4*	27.2	46.8*	27.1	39.0*
SMILES	SKKanGAS inh	ATG4B inh	PfHsp90 yeast 2	TIM10 inh	tim23-1 inh	tim10-1 inh	tim10-1 confirm	tim10 confirm
O=[N+]([O-])c1cccnc1N1CCC(c2cc(-c3cccc(C(F)(F)F)c3)n[nH]2)CC1	100.0*	33.3	0.6	51.9*	-4.3	43.2*	29.8*	-16.6
CC(C)(C)C1=CC(=O)C(=O)C(C(C)(C)C)=C1	-4.4	-8.7	103.5*	40.1*	23.9	47.2*	38.8*	25.8
O=C(/C=C/c1ccc(Cl)cc1Cl)c1ccc[nH]1	-3.3	6.9	-4.1	54.3*	18.4	46.8*	39.0*	39.8*
CC(=O)c1ccc(N2CCN(C(=O)c3ccc4ccccc4n3)CC2)cc1	4.8	0.5	-10.0	14.3	-1.5	16.0	nt	nt
CCOC(=O)Cc1csc(NC(=S)NC(=O)c2ccccc2)n1	-23.3	8.0	-3.2	50.7*	26.5	47.0*	30.1	35.3*
COC(C/C=C/C(=O)[C@H](C)OCc1ccccc1)OC	-1.6	-9.7	-31.3	45.7*	47.1	51.7*	47.7*	46.1*
Cc1ccc(/C(N)=N/OC(=O)c2ccc3c(c2)OCO3)cc1	-0.7	5.5	2.2	63.1*	26.4	55.8*	51.5*	-12.4
CC1=C/C(=N\OC(=O)/C=C/c2ccccc2)C(C)=CC1=O	1.0	2.6	0.7	42.7*	37.1	45.6*	16.0	23.0
COCC(=O)N(C)[C@H]1C[C@H]2c3cc(-c4ccccc4)ccc3CCN2C(=O)[C@H]1[C@H](C)O	nt	-9.1	9.7	nt	nt	nt	nt	nt
COc1ccc(N2C(=O)CC(Sc3ncn[nH]3)C2=O)c(OC)c1 (stereo not given)	-0.1	5.7	7.3	24.3	5.3	9.9	nt	nt
CC(C)c1ccc(/C=c2\sc3nc(-c4ccncc4)nn3c2=O)cc1	-8.6	-5.3	16.2	43.7*	47.2	49.3*	30.1*	4.2
Cc1cccc(N2CCN(C(=O)Cn3ccc4ccccc4c3=O)CC2)c1C	-2.4	-8.8	11.2	-25.1	-45.8	-20.7	nt	nt
CCOC(=O)C1CCCN(C(=O)c2ccc(-c3ccc([N+](=O)[O-])cc3)o2)C1 (stereo not given)	-8.4	-12.8	13.7	45.8*	46.1	57.9*	66.3*	57.6*
COCCN(C(=O)CC1C(=O)NCCN1CC(c1ccccc1)c1ccccc1)C(C)C (stereo not given)	-8.3	0.8	28.2	12.4	10.9	15.0	nt	nt
COc1cc(OC)c(OC)cc1CNC(=O)c1ccc(S(=O)(=O)N2CC(C)OC(C)C2)cc1 (stereo not given)	nt	-1.2	25.4	-2.5	-5.8	-3.5	nt	nt
